Test results as given in PubChem BioAssay (NCI).
The panel holds about 79,000 compounds, 15% with a hit somewhere; the sample as a whole holds those more often. Unmarked numbers belong to inactive results. Calls of active or inactive are those of the source. Rule as the data show it: active = growth inhibition above about 70%; inactive = the rest.

Assay: NCI Yeast Anticancer Drug Screen. Data for the CLN2oe strain (AID 163);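 also: 0% = growth of vehicle-only control cultures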
Details: S. cerevisiae CLN2oe strain, stronger effect = higher value
Protocol: Growth inhibition of yeast strains with defined genetic alterations is measured as a screen for potential anti-cancer activity. Selected strains with alterations in DNA damage repair or cell cycle control were exposed to compounds and growth inhibition was measured relative to vehicle treated controls. The strain used in this assay is CLN2oe

SMILES | growth inhibition (at 1.2 µM) | growth inhibition (at 3.7 µM) | growth inhibition (at 11.0 µM) | growth inhibition (at 33.0 µM) | growth inhibition (at 100.0 µM)
O=C(NO)c1coc2ccccc2c1=O | 1% | 2% | 4% | 8% | 8%
COc1cccc(/C=C2\S/C(=N/Nc3nc(-c4ccc([N+](=O)[O-])cc4)cs3)NC2=O)c1O | 6% | 25% | 63% | 90% (active) | 93% (active)
O=C(Cc1ccccc1)NNc1nc(NNC(=O)c2ccncc2)nc(Nc2ccc([N+](=O)[O-])cc2)n1 | -8% | -4% | 8% | 11% | 7%
Cc1cc(O)c(C(C)C)cc1SC#N | 12% | -17% | 68% | 54% | 98% (active)
CCCCOc1ccc2nc(C)cc(N=[N+]=[N-])c2c1 | 7% | 6% | 12% | 28% | 64%
CCN1CCC(O)(c2ccc(Oc3ccc(C)cc3)cc2)C(C(=O)c2ccc(Oc3ccc(C)cc3)cc2)C1 (stereo not given) | 29% | 22% | 98% (active) | 96% (active) | 91% (active)
NC(=S)N1N=C2c3ccccc3CC[C@H]2[C@@H]1c1ccc(Cl)cc1 | -6% | -10% | 18% | 42% | 86% (active)
O=CC1(F)CC1(c1ccccc1)c1ccccc1 (stereo not given) | -2% | 1% | 2% | 1% | 25%
